From PubChem
Pf growth 96h: P. falciparum growth inhibition at 96 hours; 6.9% of 320,000 active; Potency, µM (series often up to 28.7 µM), without a hit: top-dose activity change, negative = inhibition, hits mostly inhibitors; AID 504834; P. falciparum luciferase reporter growth, 96 h; note: % is set by controls: 0 for no effect and ±100 for the full control effect
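P. falciparum expressing integrated firefly luciferase, in erythrocytes at 2% hematocrit, 0.05% parasitemia, incubated with compounds 96 h at 37 C, 5% CO2. Growth inhibition read as loss of luminescence; two-generation exposure targets delayed-death apicoplast inhibitors.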
Pf growth 48h: inhibits P. falciparum growth in the first generation, 48 h | P. falciparum luciferase growth in erythrocytes, 48 h | Potency, µM (top dose mostly 28.7 µM), inactives show at the highest dose activity change, negative = inhibition, hits mostly inhibitors | 5.9% of 310,000 active | AID 504832; note: % is set by controls: 0 for no effect and ±100 for the full control effect
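Luciferase-expressing parasites in RBCs, 2% Hct / 0.1% parasitemia final; RPMI 1640 + 0.5% Albumax; 37 C, 5% CO2, one generation; luminescence read-out, lower signal = inhibition.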
SARS PLP yeast: SARS-CoV PLP inhibition in yeast | Potency, µM (series often up to 32.9 µM), for inactives: top-dose activity, positive = growth rescue, hits mostly activators | AID 485353 | S. cerevisiae expressing SARS-CoV PLpro, growth rescue | 0.19% of 330,000 active; calls by dose curve; note: 0% is about no effect; nearly all actives have a fitted effect of over 55% in size
NS1 inh: influenza NS1 inhibition; 0.4% of 270,000 active; Potency, µM (series often up to 46.1 µM), for the others: at the highest dose activity, positive = more growth; calls by dose curve; note: actives are rising curves; nearly all actives have a fitted effect of over 50% in size
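Compounds were scored for reversing the slow growth caused by influenza A NS1 in S. cerevisiae, measured by optical density at 600 nm. Assay medium contained 2% galactose at pH 6.0; NS1-free yeast of the same strain were the positive control.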
HCV inh: HCV inhibition | Huh7.5.1 HCVcc-Cre infection, luciferase reporter, 44 h | Potency, µM (top dose mostly 41.8 µM), without a hit: top-dose activity change, negative = inhibition, most hits filed as inhibitors | 3.4% of 340,000 active; note: % is set by controls: 0 for no effect and ±100 for the full control effect
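Luciferase read-out (15 sec integration) after a 15 min room-temperature substrate step quantifies HCVcc-Cre infection. Cells, 1,000 per well, had compound added 4 h post-plating, then virus at ~0.5 moi, and were cultured 44 h.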
AMA1-RON2 inh: inhibitors of Plasmodium falciparum AMA1-RON2 interaction. AID 720542. AlphaScreen AMA1-biotinylated RON2 peptide binding. 0.2% of 360,000 active. Potency, µM (highest dose often 58.2 µM), for the others: at the highest dose activity change, negative = inhibition, actives largely listed as inhibitors;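 note: 0% = vehicle wells and -100% = peptide control; nearly all actives have a fitted effect of over 45% in size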
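AMA1 (3D7) with his tag at 25 nM final met compounds first, then biotinylated RON2 peptide at 25 nM; detection used donor plus acceptor beads, 10 µg/mL apiece, read by AlphaScreen after 30 min at room temperature.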
An asterisk follows results filed as active; ? = inconclusive; nt = not tested or not shown; [ ] = remark or other dose. The list is not random: actives were taken first. Their share in the collection is about 12%. Unless noted, calls come from the whole dose curve; as a rule, active = well fitted curve in the direction sought with a large enough effect; inconclusive = small, poorly fitted or top-dose-only effect, or another doubt; inactive = no such curve, though single readings can be large; an effect the other way counts as inactive or inconclusive. Potency is the fitted concentration of half-maximal effect.

SMILES	Pf growth 96h	Pf growth 48h	SARS PLP yeast	NS1 inh	HCV inh	AMA1-RON2 inh
CCCc1cc(C(N)=O)c(NC(=O)c2ccco2)s1	0.41µM*	52%	-2%	3%	?	23%
COc1ccc(-c2nn(-c3ccccc3)cc2/C=N/NS(=O)(=O)c2ccccc2)cc1	12µM*	?	-4%	24%	?	0%
CCOC(=O)C1=C(N)Oc2cc(O)ccc2C1c1cccc([N+](=O)[O-])c1 (stereo unspecified)	-64%	-8%	-4%	-1%	?	-24%
O=C(CCc1c[nH]c2ccccc12)N/N=C/c1ccc2c(c1)OCO2	0%	14%	0%	8%	13µM*	-23%
NCc1cc2c3c(c1)CCCN3CCC2	7.4µM*	-6%	-1%	-1%	6%	17%
COC(=O)c1nc(N)sc1-c1ccccc1	9.3µM*	14%	-5%	2%	9%	15%
COc1ccc(C2=NN(CN3C(=O)C(=O)c4ccccc43)C(c3ccc(Br)cc3)C2)cc1 (stereo unspecified)	11%	nt	3%	10%	10µM*	-7%
CSc1nnc(-c2ccncc2)n1/N=C/c1cn(-c2ccccc2)nc1-c1ccc(Cl)cc1	0%	9.3µM*	-3%	6%	?	-14%
CCOC(=O)c1cnc(SC)nc1Sc1cc(Cl)ccc1Cl	10µM*	?	3%	4%	-2%	17%
CCO[C@H]1OC(C(=O)NCc2nc3ccccc3[nH]2)=C[C@@H](c2ccccc2)[C@@H]1CCCO	-7%	-3%	0%	-9%	-25%	-3%
Cc1ccc(Sc2ncccc2C(=O)O)c(C)c1	22%	1%	-20%	-5%	3%	21%
COc1cccc(/C=N/Nc2nccnc2Cl)c1O	-3%	?	-6%	-61%	2.5µM*	-32%
CC1CCc2c(C(=O)OCC(=O)Nc3cccc(S(=O)(=O)N4CCCCCC4)c3)csc2C1 (stereo unspecified)	85%	30%	-27%	26%	7.1µM*	-14%
c1ccc(Cn2nnc3c(N4CCC5(CC4)OCCO5)ncnc32)cc1	12µM*	-9%	2%	-6%	?	?
CN(Cc1ccco1)Cc1ccc(O)c2ncccc12	10µM*	?	0%	nt	nt	nt
Cc1ccc(C)c(-c2cc(C(=O)N/N=C/c3cccnc3)c3ccccc3n2)c1	4.7µM*	?	-2%	-7%	-5%	16%
CCC1=C(OC(=O)N(CC)CC)N2C(=O)OC(=NCc3ccccc3)[C@]2(C)[C@H]2C1=CC[C@H]1C(=O)NC(=O)[C@H]12	-4%	?	1%	0%	57%[8.37 µM]	0%
COc1ccc(N2CCN(CCCNC(=O)CN3CCN(Cc4ccccc4C)C3=O)CC2)cc1	-21%	?	-5%	1%	11µM*	?
CCOc1cc(N2CCOCC2)c(OCC)cc1NC(=O)C1CC(=O)N(c2ccc(C)cc2)C1 (stereo unspecified)	-21%	?	-3%	nt	4%	-6%
CCOc1cccc(NC(=O)C2CC(=O)N(C)C(=Nc3ccccc3)S2)c1 (stereo unspecified)	3.7µM*	?	1%	-45%	-5%	-18%
N#CC1(NC(=O)CSc2nnc(-c3ccccc3F)o2)CCCCC1	-17%	-12%	-5%	nt	?	0%
CCOC(=O)N1CCN(C(=O)Cn2nc(C)c3sc4ccccc4c3c2=O)CC1	10µM*	?	-3%	-2%	16%	1%
Cc1ccc(S(=O)(=O)NC(C)(C)C)cc1C(=O)OC(C)C(=O)NC1CC1 (stereo unspecified)	-4%	-12%	-1%	nt	-4%	6%
O=c1[nH]c(=S)[nH]c2c1C(c1ccc(Br)cc1)c1c([nH]c(=S)[nH]c1=O)O2	6%	30%	2%	10%	15%	35µM*
COc1ccc(-c2cc(C(=O)Nc3cc(C)nn3-c3ccccc3)no2)cc1OC	-8%	?	0%	nt	?	10%
SMILES	Pf growth 96h	Pf growth 48h	SARS PLP yeast	NS1 inh	HCV inh	AMA1-RON2 inh
O=c1c2ccccc2nc(SCc2ccccc2)n1Cc1ccco1	18%	?	-4%	-14%	?	4%
COc1ccc(S(=O)(=O)N2CCOC23CCN(S(=O)(=O)c2ccccc2)CC3)cc1	32%	?	0%	nt	4%	-3%
COc1ccccc1NC(=O)c1ccc([N+](=O)[O-])o1	nt	nt	nt	nt	-24%	-8%
Cc1ccc(NC(=O)C2C3CCC(O3)C2C(=O)O)cc1Cl (stereo unspecified)	13µM*	7%	-15%	12%	9%	-16%
CS[C@@H](CC(=O)O)C(=O)O	nt	nt	nt	-2%	nt	nt
CC(C)=CCCC(C)=CCN1C(=O)CN(C)C1=O	nt	nt	nt	nt	nt	-14%
CCn1c(=S)sc2c(=O)n(CC(=O)Nc3ccc(OC)c(Cl)c3)c(C)nc21	-6%	8%	2%	1%	-6%	5%
CCc1ccc(OCCn2cccn2)cc1	3%	59%	1%	nt	6%	-1%
Cc1ccc(S(=O)(=O)N(C)C)cc1NC(=O)CSc1nc2ccccc2[nH]1	9.3µM*	?	7%	-10%	-4%	2%
OCCN1CCN(C2CCC(c3ccc(F)cc3)c3ccc(F)cc32)CC1 (stereo unspecified)	nt	nt	nt	nt	4µM*	-15%
CC(=C/C(=O)O)/C=C/c1ccco1	?	?	-11%	-14%	3%	3%[2.32 µM]
CC(=O)OC(=C(OC(C)=O)c1ccccc1)c1ccccc1	nt	nt	nt	nt	-4%	-15%
N#C/C(=C\c1ccc(-c2ccc([N+](=O)[O-])cc2)o1)C(=O)Nc1nc(-c2cccs2)cs1	113%	13%	-2%	3%	10µM*	0%
Cc1c(CCC(=O)N[C@@H](C)C(=O)O)c(=O)oc2cc3occ(-c4ccccc4)c3cc12	7%	8%	-1%	1%	5%	14%
COc1ccc(S(=O)(=O)N2CCOCC2)cc1NC(=O)c1ccc(OC(F)F)cc1	-7%	?	4%	nt	?	-3%
COc1ccc(NC(=O)C2CCCN(C(=O)Nc3cccc(OC)c3)C2)cc1 (stereo unspecified)	?	16%	-1%	-8%	-4%	-14%
O=C(O)Cn1c(-c2ccccc2)nc2ccccc21	-100%	31%	-7%	3%	3%	1%
